The panel holds about 83,000 compounds, 20% with a hit somewhere; the sample as a whole holds those more often.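 Growth was measured after 48 h exposure to one concentration of compound in 96-well plates. Values under 10 count as active.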 Calls of active or inactive are those of the source.
Assays:
Assay in all cases: NCI-60 one-dose screen, 48 h (100 = growth as untreated, 0 = no growth, -100 = all killed)
Conditions in all cases: 10 µM unless noted
T-47D breast = test system: T-47D breast
BT-549 breast = test system: BT-549 breast
MDA-MB-435 melanoma = test system: MDA-MB-435 melanoma
SW-620 colon = test system: SW-620 colon
MCF7 breast = test system: MCF7 breast
HCT-116 colon = test system: HCT-116 colon
HCC-2998 colon = test system: HCC-2998 colon
KM12 colon = test system: KM12 colon
MDA-MB-468 breast = test system: MDA-MB-468 breast

Measured: growth

COCOc1ccc2c(=O)c(C)c(C(=O)N[C@@H](Cc3ccccc3)C(O)C(=O)NCCc3ccc(OC)cc3)oc2c1 (stereo partly drawn)
inactive: T-47D breast 97.1% | BT-549 breast 122% | MDA-MB-435 melanoma 115% | SW-620 colon 114% | MCF7 breast 103% | HCT-116 colon 104% | HCC-2998 colon 125% | KM12 colon 108% | MDA-MB-468 breast 95.2%

CCN1C(=O)N(CC)C2NNC(Sc3c(C(=O)O)c4ccccc4n(C4CCCC4)c3=O)=NC21 (stereo not drawn)
inactive: T-47D breast 61.4% | SW-620 colon 30.6% | MCF7 breast 16.6% | HCC-2998 colon 26.4% | MDA-MB-468 breast 58.1%
active: BT-549 breast 6.1% | MDA-MB-435 melanoma -29.3% | HCT-116 colon 4.07% | KM12 colon 3.71%

COc1ccccc1C(=O)NN1C(=O)/C(=C/C2=Cc3ccccc3OC2)SC1=S
inactive: T-47D breast 104% | BT-549 breast 83.6% | MDA-MB-435 melanoma 110% | SW-620 colon 114% | MCF7 breast 92.9% | HCT-116 colon 95.7% | HCC-2998 colon 117% | KM12 colon 99.5% | MDA-MB-468 breast 115%

Cc1nc(Nc2ccccn2)sc1C(=O)CC(SCC(=O)Nc1ccc(Cl)cc1)c1ccccc1F (stereo not drawn)
inactive: BT-549 breast 24.2% | MCF7 breast 13.2% | HCC-2998 colon 17.2%
active: T-47D breast -7.28% | MDA-MB-435 melanoma -60% | SW-620 colon 2.15% | HCT-116 colon 4.66% | KM12 colon -19.1% | MDA-MB-468 breast -22.1%

CN(C)c1ccnc(CNCCSC2(c3ccccc3)c3ccccc3C=Cc3ccccc32)c1
active: T-47D breast -32% | BT-549 breast -47.1% | MDA-MB-435 melanoma -86.3% | SW-620 colon -76.1% | MCF7 breast -75.8% | HCT-116 colon -38.8% | HCC-2998 colon -77.3% | KM12 colon -61% | MDA-MB-468 breast -55.3%

C=C1CCC2C3(C)COC(c4ccccc4F)OC3CCC2(C)C1CC(O)C1=CCOC1=O (stereo not drawn)
active: BT-549 breast -18.8% | SW-620 colon -6.12% | HCT-116 colon -59.4%
inactive: T-47D breast 42.1% | MDA-MB-435 melanoma 27.5% | MCF7 breast 15.2% | HCC-2998 colon 36.7% | KM12 colon 45.3% | MDA-MB-468 breast 63.9%

CCCCSc1nc(Nc2ccc(C(C)=O)cc2)c(C#N)c(-c2ccc(OC)cc2)n1
inactive: T-47D breast 64.3% | BT-549 breast 75.3% | MDA-MB-435 melanoma 75.4% | SW-620 colon 63.2% | MCF7 breast 65.4% | HCC-2998 colon 98.4% | KM12 colon 95.3% | MDA-MB-468 breast 67.5%

NS(=O)(=O)c1ccc(NNC(=O)CCC(=O)c2ccccc2)cc1
inactive: T-47D breast 87.5% | BT-549 breast 104% | MDA-MB-435 melanoma 105% | SW-620 colon 102% | MCF7 breast 90.5% | HCT-116 colon 99% | HCC-2998 colon 109% | KM12 colon 104% | MDA-MB-468 breast 93.3%

C=CC[N+](C)(C)CCn1c2ccccc2c2nc3cc(C)c(C)cc3nc21
inactive: T-47D breast 99.9% | BT-549 breast 54.6% | MDA-MB-435 melanoma 99.6% | SW-620 colon 94.6% | MCF7 breast 80% | HCT-116 colon 98.4% | HCC-2998 colon 96.2% | KM12 colon 99%
active: MDA-MB-468 breast -2.23%

COc1ccc(C(=O)/C=C/c2ccc(Oc3nc(Nc4ccc(F)cc4)nc(N(C)C)n3)c(OC)c2)cc1
active: BT-549 breast -4.17% | HCT-116 colon 0.959%
inactive: T-47D breast 19.7% | MDA-MB-435 melanoma 51.4% | SW-620 colon 12.4% | MCF7 breast 15.6% | HCC-2998 colon 100% | KM12 colon 70.2% | MDA-MB-468 breast 40.6%

S=C(NCCc1ccccc1)Nc1ccc(OCc2nc3ccccc3[nH]2)cc1
inactive: T-47D breast 103% | BT-549 breast 109% | MDA-MB-435 melanoma 105% | SW-620 colon 107% | MCF7 breast 95.3% | HCT-116 colon 103% | HCC-2998 colon 114% | KM12 colon 103% | MDA-MB-468 breast 99.5%

CCCS(=O)(=O)N1CCCC(C(=O)Nc2nc3ccc(NC(=O)c4ccc(F)c(OC)c4F)cc3s2)C1 (stereo not drawn)
active: T-47D breast -0.579% | BT-549 breast -11.9%
inactive: MDA-MB-435 melanoma 36.4% | SW-620 colon 81.6% | MCF7 breast 13.1% | HCC-2998 colon 72.5% | KM12 colon 41.3% | MDA-MB-468 breast 18.5%

O=C1NC(=O)/C(=C/c2ccccc2OCc2cc3ccccc3nc2Cl)S1
inactive: T-47D breast 75.3% | BT-549 breast 78.7% | MDA-MB-435 melanoma 101% | SW-620 colon 109% | MCF7 breast 74.3% | HCT-116 colon 108% | HCC-2998 colon 114% | KM12 colon 85.2% | MDA-MB-468 breast 80.6%

O=C1NC(=O)c2c1c1c3cc(Br)ccc3[nH]c1c1oc3ccc(F)cc3c21
active: T-47D breast -20.1% | SW-620 colon 3.59% | MCF7 breast -47.5% | HCT-116 colon 0.579% | HCC-2998 colon -9.47% | MDA-MB-468 breast -51.8%
inactive: BT-549 breast 15.1% | MDA-MB-435 melanoma 33.7% | KM12 colon 15.1%

O=C(NN1C(=O)/C(=C/C=C/c2ccc([N+](=O)[O-])o2)SC1=S)c1cccc(O)c1
active: T-47D breast -44.1% | BT-549 breast -96% | MDA-MB-435 melanoma -93.3% | SW-620 colon -71.1% | MCF7 breast -61.9% | HCC-2998 colon -94.8% | KM12 colon -92.6% | MDA-MB-468 breast -73.4%

COc1cc2oc(-c3cccc(NC(=O)[C@H](CC(N)=O)NC(=O)OC(C)(C)C)c3)cc(=O)c2c(OC)c1OC
inactive: T-47D breast 65.7% | BT-549 breast 82.6% | MDA-MB-435 melanoma 97.2% | SW-620 colon 94.5% | MCF7 breast 71.8% | HCT-116 colon 89.3% | HCC-2998 colon 100% | KM12 colon 87.1% | MDA-MB-468 breast 82.7%

CC1(C)CC[C@]2(C(=O)O)CC[C@]3(C)C(=CCC4[C@@]5(C)C[C@@H](O)[C@@H]6OC(c7ccccc7F)OC[C@@]6(C)C5CC[C@]43C)C2C1 (stereo partly drawn)
active: BT-549 breast -15.9% | MCF7 breast 4.83% | HCT-116 colon -0.989% | KM12 colon 7.3% | MDA-MB-468 breast 5.82%
inactive: T-47D breast 21.3% | MDA-MB-435 melanoma 17.4% | SW-620 colon 14.6% | HCC-2998 colon 11.1%

O=C(Cn1c2c(sc1=O)[C@H]1[C@@H](O)[C@@H](O)[C@H](O)[C@@H]1CS2)N1CCOCC1
inactive: T-47D breast 93.6% | BT-549 breast 99.3% | MDA-MB-435 melanoma 101% | SW-620 colon 107% | MCF7 breast 98.4% | HCT-116 colon 110% | HCC-2998 colon 111% | KM12 colon 103% | MDA-MB-468 breast 105%

COc1cc(-c2nc3cc(Cl)c(Cl)cc3[nH]2)ccc1OCc1nnc(-c2cccs2)o1
active: MCF7 breast 3.79%
inactive: T-47D breast 84% | BT-549 breast 28.1% | MDA-MB-435 melanoma 55.2% | SW-620 colon 33% | HCT-116 colon 29% | HCC-2998 colon 43.9% | KM12 colon 71.5% | MDA-MB-468 breast 46.4%

From PubChem BioAssay (NCI)
